{"source": "ChEMBL document CHEMBL3988442", "about": "“University of Dundee, Small-Polar-MMV Screening Library” (2021)", "note": "Among all 48,000 compounds or so, about 13,000 (27%) showed an effect of 50% or more. Some of the results follow."}
{"test_system": "Wolbachia pipientis", "test": "Anti-Wolbachia Cell-Based Screen", "format": "functional", "set-up": "scale not given: in the data most compounds retested in dose-response had high values", "conditions": "5 µM", "units": {"Percent Effect": "%"}}
{"smiles": "CS(=O)(=O)N1CCC2(CC1)NCCn1c(-c3ccccc3)cnc12.O=C(O)C(F)(F)F.O=C(O)C(F)(F)F", "Percent Effect": -8.058}
{"smiles": "O=C(O)C(F)(F)F.O=C(c1ccncc1)N1CCc2ncnc(C3CC3)c2CC1", "Percent Effect": -7.83}
{"smiles": "C=C(C)COc1ccccc1CN1CCC(NC(C)=O)CC1", "Percent Effect": 100.9}
{"smiles": "CNC(=O)[C@H]1C[C@@H]2CN(S(=O)(=O)c3ccc(OC)cc3)C[C@@H]2N1C.O=C(O)C(F)(F)F", "Percent Effect": -8.898}
{"smiles": "OC1(CNc2ccc(-c3nc(C4CC4)no3)cn2)CCCCC1", "Percent Effect": 10.35}
{"smiles": "CCN(CCOc1ccc(F)cc1)C(=O)c1ccncc1Cl", "Percent Effect": 2.739}
{"smiles": "O=C(Nc1ccccc1)N1CCC(N2Cc3ncccc3C2=O)CC1", "Percent Effect": -2.29}
{"smiles": "Cn1cnnc1C1CCCN(C(=O)CCc2ccc3c(c2)OCO3)C1", "note": "(stereo not given)", "Percent Effect": 6.982}
{"smiles": "CCNc1ncc(C(=O)NCc2csc(-c3cnccn3)n2)cn1", "Percent Effect": -2.125}
{"smiles": "COCCN1CC[C@@H]2O[C@H](COCc3csc(C)n3)CC[C@@H]21.O=C(O)C(F)(F)F", "Percent Effect": 5.526}
{"smiles": "COC1COC2(CCN(Cc3ccco3)CC2)C1", "note": "(stereo not given)", "Percent Effect": -9.93}
{"smiles": "CN1CCN(Cc2nnc(C3CCN(CC4CC4)CC3)n2C)CC1", "Percent Effect": -21.66}
{"smiles": "N#Cc1cccc(OCC(=O)N(Cc2ccsc2)C2CC2)c1", "Percent Effect": -11.35}
{"smiles": "COc1c(F)cc(CN2CCC3(CC2)C(C(=O)O)CC(=O)N3C)cc1Cl", "note": "(stereo not given)", "Percent Effect": 5.354}
{"smiles": "O=C1OCCN1CCNc1ncc2c(n1)CCN2c1ccccc1", "Percent Effect": 15.29}
{"smiles": "COCc1ccccc1CNc1cc(N2CCCC2CO)ncn1", "note": "(stereo not given)", "Percent Effect": 1.416}
{"smiles": "N#Cc1ccc(CNC(=O)NC2CCN(CC(F)(F)F)C2)cc1", "note": "(stereo not given)", "Percent Effect": 9.13}
{"smiles": "O=C1O[C@@H]2CN(Cc3ccccc3)C[C@@H]2N1CCCN1CCOCC1", "Percent Effect": -2.411}
{"smiles": "O=C(c1cc(-n2cccn2)ccn1)N1CCOc2ncccc21", "Percent Effect": -22.54}
{"smiles": "C[C@H](C(=O)N1Cc2ccccc2CC2(CCCN2C)C1)c1ccccc1", "note": "(stereo not given in full)", "Percent Effect": 111.3}
{"smiles": "Cc1c(I)cccc1C(=O)NCC1(CO)CC1", "Percent Effect": -20.46}
{"smiles": "CC1CCN(CCNC(=O)C2CCN(C(=O)C3CC3)CC2)CC1", "Percent Effect": 7.892}
{"smiles": "O=C(c1cccnc1SC/C=C/c1ccccc1)N1CC[C@H](O)C1", "Percent Effect": 8.97}
{"smiles": "COCc1nc(C(=O)N2CCN(c3nccc(OC)n3)CC2)cs1", "Percent Effect": -10.67}
{"smiles": "O=C(Cc1ccon1)Nc1cncc(Br)c1O", "Percent Effect": -6.673}
{"smiles": "O=C(NCCn1cnc(C2CCCC2)cc1=O)NCc1cccs1", "Percent Effect": 5.486}
{"smiles": "O=C(COCC1CC1)N1CCCC(n2cncn2)C1", "note": "(stereo not given)", "Percent Effect": 10.78}
{"smiles": "O=C(O)C(F)(F)F.c1cnc(N2CC3(CCN(C4CCOCC4)CC3)c3ccccc32)nc1", "Percent Effect": 5.791}
{"smiles": "CS(=O)(=O)N1C[C@H]2CNC[C@@]2(C(=O)NCCOc2ccccc2)C1", "Percent Effect": -7.447}
{"smiles": "CN(C)CC(=O)N1CC[C@H]2OCC[C@@]2(COCC2CC2)C1", "Percent Effect": -4.204}
{"smiles": "CS(=O)(=O)N1CCCC12CCN(Cc1nccs1)CC2.O=C(O)C(F)(F)F", "Percent Effect": -14.48}
{"smiles": "CC(C)C(NC(=O)NCC1(CO)CC1)c1nnc2n1CCC2", "note": "(stereo not given)", "Percent Effect": 14.94}
{"smiles": "CCN(C)C(=O)c1cccc(S(=O)(=O)NCCc2csc(N)n2)c1", "Percent Effect": -2.209}
{"smiles": "CCCN(C(=O)c1cnns1)C1CCCN(Cc2ccccc2)C1", "note": "(stereo not given)", "Percent Effect": 20.84}
{"smiles": "COc1cc(N2CCCn3cnc(COC(C)C)c3C2)ncn1.O=CO", "Percent Effect": -4.807}
{"smiles": "CC(=O)N1CCc2ncc(CNC(=O)C3CCC3)n2CC1", "Percent Effect": 106.1}
{"smiles": "Cc1cnn(CC2CCCN2Cc2nnc(Cc3ccccc3)o2)c1", "note": "(stereo not given)", "Percent Effect": 6.561}
{"smiles": "CN(CCO)Cc1nnc(C2CCN(C(=O)c3ccccn3)CC2)n1C", "Percent Effect": -1.336}
{"smiles": "O=C(NCC(F)(F)F)C(c1cccnc1)N1CCOCC1", "note": "(stereo not given)", "Percent Effect": -10.65}
{"smiles": "CC(C)N1CCC2(CCCN(Cc3ccc(F)cc3)C2=O)C1", "note": "(stereo not given)", "Percent Effect": -24.02}
{"smiles": "OC[C@H]1CCCN1c1nccc(-c2c[nH]nc2C2CCCCC2)n1", "Percent Effect": 103.3}
{"smiles": "CN(CCN1CCOCC1)C(=O)CCCOCCc1ccccc1", "Percent Effect": 6.061}
{"smiles": "CCN1CCN(C(=O)c2cccc(CN3CCOCC3)c2)CC1", "Percent Effect": 97.52}
{"smiles": "O=C(C1CC1)N1Cc2[nH]nc(COCc3cccnc3)c2C1.O=C(O)C(F)(F)F.O=C(O)C(F)(F)F", "Percent Effect": 96.05}
{"smiles": "OCCN1CCN(Cc2coc(-c3cccc(Cl)c3)n2)CC1", "Percent Effect": 116.8}
{"smiles": "O=C([C@H]1COC[C@H]2CN(C3CCOCC3)C[C@H]21)N1CCCCO1", "Percent Effect": 5.01}
{"smiles": "Cc1ccc(NS(=O)(=O)c2cc3c(c(C(=O)O)c2)OCCO3)c(F)c1", "Percent Effect": -7.996}
{"smiles": "COc1ccc(CN(C)[C@@H]2CN(C(=O)c3cncs3)C[C@H]2O)cc1", "Percent Effect": 107.9}
{"smiles": "Cc1[nH]c(=O)[nH]c(=O)c1CN1CCCC(CCc2ccccc2)C1", "note": "(stereo not given)", "Percent Effect": -19.89}
{"smiles": "CC1CN=C(N2CCN(C(=O)Nc3nc(-c4ccccc4)ns3)CC2)S1", "note": "(stereo not given)", "Percent Effect": -2.569}
{"smiles": "CN1CCOCC12CCN(C(=O)C1CCC1)CC2.O=C(O)C(F)(F)F", "Percent Effect": 137.1}
{"smiles": "Cc1ccc2c(c1)CN(CC(=O)NCCc1ccc(F)cc1)CC(C)O2", "note": "(stereo not given)", "Percent Effect": 6.694}
{"smiles": "Cn1ncc2c1C(COCC1CC1)CN(C(=O)Cc1ccsc1)C2", "note": "(stereo not given)", "Percent Effect": 0.3372}
{"smiles": "COc1ccc(CNC(=O)CNc2ccccc2OC)cc1", "Percent Effect": -12.04}
{"smiles": "O=C(c1ccc(F)c(F)c1)N1CCCC(Nc2ccc(F)cc2)C1", "note": "(stereo not given)", "Percent Effect": -4.983}
{"smiles": "c1cc(-c2c[nH]c([C@@H]3COCCN3C3CCCCC3)n2)ccn1", "Percent Effect": -0.01712}
{"smiles": "Cc1noc(C)c1CN(C)c1nccc(C(F)(F)F)n1", "Percent Effect": -2.519}
{"smiles": "Cc1cc(C(=O)N2CCOC[C@H](Oc3cccnc3)C2)c(C(F)(F)F)o1", "Percent Effect": 3.665}
{"smiles": "COc1cccc2c1OCC(Cc1cc(C(=O)N3CCCC3)ccn1)C2", "note": "(stereo not given)", "Percent Effect": 103.2}
{"smiles": "Cc1cnn(C2CN(Cc3nc(-c4ccsc4)no3)C2)c1", "Percent Effect": 107.2}
{"smiles": "CC(C)CCn1cc(C(C(=O)O)N2CCC(N3CCSCC3)CC2)cn1", "note": "(stereo not given)", "Percent Effect": 123.7}
{"smiles": "CCS(=O)(=O)N1CCC(OC)c2ccccc2N(CC(=O)NC)C(=O)C1", "note": "(stereo not given)", "Percent Effect": 115.1}
{"smiles": "Cc1noc(C)c1Cc1nc(C2CC2)no1", "Percent Effect": -12.44}
{"smiles": "Cc1nc(CO[C@H]2CN(C(=O)c3cccn3C)[C@@H]3COC[C@H]23)cs1.O=C(O)C(F)(F)F", "Percent Effect": -15.2}
{"smiles": "O=C(CCCOc1ccc(F)cc1)N1CCCC(n2cccn2)C1", "note": "(stereo not given)", "Percent Effect": -3.272}
